Bioassay records from PubChem BioAssay.
This excerpt belongs to a sample that is enriched for hits.
MARV entry inh: qHTS for inhibitors of binding or entry into cells for Marburg Virus | 300,000 tested, 1.8% active | Marburg virus pseudotyped entry inhibition, cell reporter | Potency, µM (series often up to 37.8 µM), for inactives: top-dose activity change, negative = inhibition, actives largely listed as inhibitors | AID 540276, 2011; calls by dose curve; tested in HEK293 cells; note: potency is the fitted concentration of half-maximal effect; % is set by controls: 0 for no effect and ±100 for the full control effect
Shiga toxin inh: A qHTS for Small Molecule Inhibitors of Shiga Toxin; Vero cells, Shiga toxin protein synthesis inhibition reporter; inhibition, % at 38.7 µM; 290,000 tested, 9.2% active; in the data active = inhibition mostly above about 28%, no sharp cut-off; inactive = mostly below about 43%; note: 0% is about no effect
Lassa entry inh: qHTS for Inhibitors of binding or entry into cells for Lassa Virus; Potency, µM (doses to about 37.9 µM), inactives show at the highest dose activity change, negative = inhibition, hits mostly inhibitors; AID 540256, 2011; Lassa virus pseudotype entry inhibition, cell reporter; 300,000 tested, 1.2% active; calls by dose curve; tested in HEK293 cells; note: potency is the fitted concentration of half-maximal effect; % is set by controls: 0 for no effect and ±100 for the full control effect; nearly all actives have a fitted effect of over 50% in size
AMA1 RON2 block: qHTS for Inhibitors of AMA1-RON; Towards Development of Antimalarial Drug Lead: Primary Screen; Plasmodium falciparum AMA1 (3D7) - RON2 peptide interaction; AlphaScreen AMA1-biotinylated RON2 peptide binding; Potency, µM (titrated, usually from 58.2 µM), inactives show at the highest dose activity change, negative = inhibition, hits mostly inhibitors; 360,000 tested, 0.2% active; AID 720542, 2013; active = well fitted inhibition curve with a large enough effect; inconclusive = small, poorly fitted or top-dose-only effect; inactive = no such curve, though single readings can be large or run the other way;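 note: potency is the fitted concentration of half-maximal effect; 0% = vehicle wells and -100% = peptide control; nearly all actives have a fitted effect of over 45% in size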
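AMA1 (3D7) with his tag at 25 nM final met compounds first, then biotinylated RON2 peptide at 25 nM; detection used donor plus acceptor beads, 10 µg/mL apiece, read by AlphaScreen after 30 min at room temperature.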
Cycloheximide cs: Cycloheximide Counterscreen for Small Molecule Inhibitors of Shiga Toxin; max response, %; 300,000 tested, 12% active; AID 2314, 2010; cell reporter, cycloheximide protein synthesis inhibition counterscreen; in the data active = max response mostly above about 13%, no sharp cut-off; inactive = mostly below about 14%; note: read at 38.3 µM for the half of the compounds with a filed dose; 0% is about no effect
* marks the source's active call; other numbers are inactive results; [ ] = another dose, or the depositor's remark.

`CC1CCCCN1S(=O)(=O)c1cccc2nonc12` (stereo not drawn) gave MARV entry inh inconclusive, Shiga toxin inh -16, Lassa entry inh 17%[46.1 µM], AMA1 RON2 block 10% and Cycloheximide cs 1.
`Cc1ccc(N2CC(C(=O)Nc3ccc(S(=O)(=O)NCC4CCCO4)cc3)CC2=O)cc1C` (stereo not drawn) gave MARV entry inh -13%[46.1 µM], Shiga toxin inh 2, Lassa entry inh -11%[46.1 µM], AMA1 RON2 block 1% and Cycloheximide cs -6.
CCN(CC(=O)NC(=O)NC1CCCCC1)Cc1nc2ccccc2c(=O)[nH]1 was read as MARV entry inh -1%, Shiga toxin inh -6, Lassa entry inh -5%, AMA1 RON2 block 140% and Cycloheximide cs -4.
Cc1ccc(C2C(C(=O)c3ccco3)=C(O)C(=O)N2c2nnc(C)s2)cc1 (stereo not drawn) was read as MARV entry inh 13%, Shiga toxin inh 17, Lassa entry inh 11%, AMA1 RON2 block 11% and Cycloheximide cs 1.
Screening O=C(CCc1ccc(S(=O)(=O)N2CCOCC2)cc1)Nc1ccc2c(c1)OCCO2 returned Shiga toxin inh 49*, AMA1 RON2 block -2% and Cycloheximide cs 14*.
CCOc1cc(C(=O)NC(C)CCc2ccccc2)cc(OCC)c1OCC (stereo not drawn) was read as Shiga toxin inh -14, AMA1 RON2 block 14% and Cycloheximide cs 1.
`Cc1cccc(C)c1OCC(=O)Nc1ccncc1` gave MARV entry inh inconclusive, Lassa entry inh 2%, AMA1 RON2 block -17% and Cycloheximide cs 10.
`CC(C)(C)N=C1NN=C(c2cc3ccccc3o2)CS1` gave MARV entry inh inconclusive, Shiga toxin inh 86*, Lassa entry inh inconclusive, AMA1 RON2 block 3% and Cycloheximide cs 30*.
For O=C1c2cccc3c(N4CCCCC4)ccc(c23)C(=O)N1c1ccc(O)cc1 the results were MARV entry inh inconclusive, Shiga toxin inh 49, Lassa entry inh -21%[46.1 µM], AMA1 RON2 block 0% and Cycloheximide cs 18*.
Cc1ccc(/C=C/c2nc3ccccc3s2)s1 was read as MARV entry inh inconclusive, Shiga toxin inh 29, Lassa entry inh 6.3µM*, AMA1 RON2 block 165% and Cycloheximide cs 24*.
For O=C(Nc1ccc(F)cc1F)c1csc(-c2ccccc2)n1 the results were MARV entry inh 29%[46.1 µM], Shiga toxin inh 70*, Lassa entry inh 6%, AMA1 RON2 block 0% and Cycloheximide cs 24*.
CCOC(=O)c1c(C)[nH]c(C(=O)OCC(=O)Nc2cc(Cl)ccc2OC)c1C was read as MARV entry inh inconclusive, Shiga toxin inh -2, Lassa entry inh -21%, AMA1 RON2 block -8% and Cycloheximide cs -4.
O=C(CCN1C(=O)c2ccccc2S1(=O)=O)Nc1ccc2c(c1)OCCO2 was read as MARV entry inh 0%, Shiga toxin inh 37, Lassa entry inh 1%, AMA1 RON2 block 1% and Cycloheximide cs 34*.
CCCCn1c(N)c(N(CCOC)C(=O)c2cc(Cl)nc3ccccc23)c(=O)[nH]c1=O was read as MARV entry inh -2%, Lassa entry inh 5% and AMA1 RON2 block -2%.
`O=C(Cn1cnc2ccccc2c1=O)N1CCc2ccccc2C1` gave MARV entry inh -1%[46.1 µM], Shiga toxin inh -3, Lassa entry inh 7%[46.1 µM], AMA1 RON2 block 9% and Cycloheximide cs 17*.
`COc1cc(CNCc2ccccn2)ccc1OCc1ccc(Cl)c(Cl)c1` gave MARV entry inh inconclusive, Shiga toxin inh 64*, Lassa entry inh inconclusive, AMA1 RON2 block 30% and Cycloheximide cs 20*.
Screening Cc1cc(C)n(CC(O)COc2ccccc2C(=O)Nc2ccccc2)n1 (stereo not drawn) returned MARV entry inh -1%, Shiga toxin inh -3, Lassa entry inh 0%, AMA1 RON2 block inconclusive and Cycloheximide cs -3.
`Cn1c(CO)cnc1S(=O)(=O)Cc1ccc(Cl)cc1` gave MARV entry inh 5%[46.1 µM], Shiga toxin inh -14, Lassa entry inh 3%[46.1 µM], AMA1 RON2 block -5% and Cycloheximide cs 1.
`COc1ccccc1-n1cnc2cc(C(=O)NC3CCCC3)ccc21` gave MARV entry inh 16%, Shiga toxin inh 19*, Lassa entry inh 6%, AMA1 RON2 block 19% and Cycloheximide cs 2.
`COc1ccc(Cn2c(=O)c3oc4ccccc4c3n(Cc3cccc(C(F)(F)F)c3)c2=O)cc1` gave Lassa entry inh 5%[46.1 µM].
For O=[N+]([O-])c1nn(-c2ccccc2)n(O)c1=NCCc1ccccc1 the results were MARV entry inh inconclusive, Shiga toxin inh 112*, Lassa entry inh inconclusive, AMA1 RON2 block -21% and Cycloheximide cs 25*.
`Cc1cccn2c(CNC3CCCc4ccccc43)c(C(=O)N3CCCCC3)nc12` (stereo not drawn) gave MARV entry inh 10µM*, Shiga toxin inh -10, Lassa entry inh inconclusive, AMA1 RON2 block -8% and Cycloheximide cs -2.
Screening C#CCOc1ccc2c3c(c(=O)oc2c1)CCCC3 returned MARV entry inh 7%[46.1 µM], Lassa entry inh 0%[46.1 µM], AMA1 RON2 block -8% and Cycloheximide cs 14*.
For CCOc1ccccc1NC(=O)Nc1cc(C(=O)NCc2ccc(C)cc2)ccc1N1CCCC1 the results were Lassa entry inh -6%[46.1 µM].
`Cc1ccc(OCCn2cccn2)c(C)c1` gave Shiga toxin inh 22, AMA1 RON2 block 4% and Cycloheximide cs -2.
Screening O=C(CSc1nccn1-c1cccc(Cl)c1)Nc1ccc2c(c1)OCO2 returned Lassa entry inh 13%[46.1 µM].
`CCc1ccc(C(=O)CSc2nc(C)cc(=O)[nH]2)cc1` gave MARV entry inh 22%[46.1 µM], Shiga toxin inh 49*, Lassa entry inh 12%[46.1 µM], AMA1 RON2 block 6% and Cycloheximide cs 32*.
CCOc1ccc(NC(=S)Nc2ccc(OC(F)(F)F)cc2)cc1 was read as MARV entry inh 11%, Shiga toxin inh 0, Lassa entry inh -12%, AMA1 RON2 block 44% and Cycloheximide cs -1.
For COc1ccc(OCC(=O)N/N=C2\CCCc3ccccc32)cc1 the results were MARV entry inh -14%, Shiga toxin inh -21, Lassa entry inh -1%, AMA1 RON2 block -12% and Cycloheximide cs 0.
CCOC(=O)Cc1csc(NC(=O)Cc2ccccc2[N+](=O)[O-])n1 was read as MARV entry inh 29%[46.1 µM], Shiga toxin inh 85, Lassa entry inh 24%[46.1 µM], AMA1 RON2 block 1% and Cycloheximide cs 18*.
`CCOc1ccc(NC(=S)Nc2ccc3nsnc3c2)cc1` gave MARV entry inh -34%, Shiga toxin inh 57*, Lassa entry inh 1%, AMA1 RON2 block -3% and Cycloheximide cs 33*.
For CCOC(=O)[C@]12CCCC=C1N(Cc1ccccc1)C(=O)[C@H](CC(=O)N1CCN(C(=O)c3ccco3)CC1)C2 the results were AMA1 RON2 block -8%.
Cc1cc(C)n(CCN(C)C(=O)CCc2nnc(CCC3CCCCC3)o2)n1 was read as Shiga toxin inh 91*, AMA1 RON2 block -8% and Cycloheximide cs 38*.
Screening O=C(CCC(=O)Nc1ccccc1)N/N=C/c1ccc2c(c1)OCO2 returned MARV entry inh 19%[46.1 µM], Shiga toxin inh 71*, Lassa entry inh 2%[46.1 µM], AMA1 RON2 block 21% and Cycloheximide cs 40*.
